Records with an inconclusive call do not appear. Activity calls are given as the source filed them. Unless noted, calls come from the whole dose curve; as a rule, active = well fitted curve in the direction sought with a large enough effect in the repeat runs; inconclusive = weak or mixed curves; inactive = no such curve, though single readings can be large; an effect the other way counts as inactive or inconclusive.
Columns and labels:
[1] = target: Estrogen receptor (Homo sapiens) (UniProt P03372); assay: qHTS assay to identify small molecule antagonists of the estrogen receptor alpha (ER-alpha) signaling pathway (AID 743069; active = well fitted curve in the direction sought with a large enough effect in the signal ratio in the repeat runs, not every such curve was filed as active; the % refers to the signal ratio)
Sequence of Estrogen receptor (Homo sapiens) (P03372 whole entry, looked up): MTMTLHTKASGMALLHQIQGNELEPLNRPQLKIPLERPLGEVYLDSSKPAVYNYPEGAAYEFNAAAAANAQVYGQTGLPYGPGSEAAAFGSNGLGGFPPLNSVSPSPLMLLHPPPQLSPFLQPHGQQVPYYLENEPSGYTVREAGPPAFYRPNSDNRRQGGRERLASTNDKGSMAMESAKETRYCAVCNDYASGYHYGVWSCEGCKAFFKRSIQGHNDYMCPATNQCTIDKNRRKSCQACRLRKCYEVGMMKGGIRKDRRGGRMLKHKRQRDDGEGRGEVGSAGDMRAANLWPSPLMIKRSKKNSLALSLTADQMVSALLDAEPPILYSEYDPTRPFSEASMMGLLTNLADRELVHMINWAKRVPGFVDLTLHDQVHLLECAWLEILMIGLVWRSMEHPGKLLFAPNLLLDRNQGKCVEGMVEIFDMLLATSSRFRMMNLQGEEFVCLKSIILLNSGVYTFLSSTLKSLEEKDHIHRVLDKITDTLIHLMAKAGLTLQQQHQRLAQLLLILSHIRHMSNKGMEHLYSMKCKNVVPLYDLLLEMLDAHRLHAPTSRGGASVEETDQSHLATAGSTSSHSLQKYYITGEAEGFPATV
Summary of the method: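 ER-alpha-UAS-bla GripTite HEK293 line; 2% charcoal-stripped FBS overnight; plated, 4 hr 37C/5% CO2; cpd in DMSO + 17beta-estradiol, 18 hr 37C; LiveBLAzer B/G FRET substrate 2 hr RT; fluorescence intensity.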

[2] = qHTS assay to identify small molecule antagonists of the estrogen receptor alpha (ER-alpha) signaling pathway - cell viability counter screen (AID 743074; calls by dose curve;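 note: HEK293 cells carrying ER-alpha-UAS-bla reporter stimulated with 17beta-estradiol; nearly all actives have a fitted effect of over 45% in size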)
[3] = target: Estrogen receptor (Homo sapiens) (UniProt P03372); assay: qHTS assay to identify small molecule agonists of the estrogen receptor alpha (ER-alpha) signaling pathway (AID 743075; calls by dose curve;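 note: HEK293 GripTite cells with ER-alpha and UAS-driven beta-lactamase reporter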)
[4] = target: Estrogen receptor (Homo sapiens) (UniProt P03372); assay: qHTS assay to identify small molecule agonists of the estrogen receptor alpha (ER-alpha) signaling pathway using the BG1 cell line (AID 743079); details: BG1Luc4E2 cells, ERE-luciferase agonist, 22 h; activation: at 70.3 µM (top of the series); note: nearly all actives have a fitted effect of over 20% in size; note: potency is the fitted concentration of half-maximal effect
[5] = qHTS assay to identify small molecule antagonists of the estrogen receptor alpha (ER-alpha) signaling pathway using the BG1 cell line - cell viability counter screen (AID 743081);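 note: compound given together with 17beta-estradiol as the ER stimulus; nearly all actives have a fitted effect of over 45% in size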; note: potency is the fitted concentration of half-maximal effect
Aromatase (Homo sapiens) = Aromatase (Homo sapiens) (UniProt P11511); assay: qHTS assay to identify aromatase inhibitors (AID 743083); note: nearly all actives have a fitted effect of over 55% in size
Sequence of Aromatase (Homo sapiens) (P11511 whole entry, looked up): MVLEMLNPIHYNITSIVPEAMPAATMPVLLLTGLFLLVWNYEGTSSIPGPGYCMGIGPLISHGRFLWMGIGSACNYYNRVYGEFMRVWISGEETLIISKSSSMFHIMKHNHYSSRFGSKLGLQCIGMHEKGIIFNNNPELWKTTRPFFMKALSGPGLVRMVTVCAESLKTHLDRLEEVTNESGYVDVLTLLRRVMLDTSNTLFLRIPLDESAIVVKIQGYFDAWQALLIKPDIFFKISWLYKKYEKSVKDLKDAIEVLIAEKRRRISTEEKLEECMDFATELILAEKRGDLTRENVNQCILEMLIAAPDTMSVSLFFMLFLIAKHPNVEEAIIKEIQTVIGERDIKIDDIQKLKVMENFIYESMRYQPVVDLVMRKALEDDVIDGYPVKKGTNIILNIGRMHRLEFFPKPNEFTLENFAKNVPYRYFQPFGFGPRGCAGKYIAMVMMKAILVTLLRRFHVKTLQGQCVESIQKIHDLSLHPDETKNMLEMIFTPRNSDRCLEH

[6] = qHTS assay to identify aromatase inhibitors - cell viability counter screen (AID 743084);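 note: cells stimulated with testosterone during compound exposure; nearly all actives have a fitted effect of over 55% in size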
[7] = target: Peroxisome proliferator-activated receptor gamma (Homo sapiens) (UniProt P37231); assay: qHTS assay to identify small molecule agonists of the peroxisome proliferator-activated receptor gamma (PPARg) signaling pathway (AID 743094; active = well fitted activation curve with a large enough effect in the signal ratio in the repeat runs, not every such curve was filed as active; the % refers to the signal ratio)
Sequence of Peroxisome proliferator-activated receptor gamma (Homo sapiens) (P37231 whole entry, looked up): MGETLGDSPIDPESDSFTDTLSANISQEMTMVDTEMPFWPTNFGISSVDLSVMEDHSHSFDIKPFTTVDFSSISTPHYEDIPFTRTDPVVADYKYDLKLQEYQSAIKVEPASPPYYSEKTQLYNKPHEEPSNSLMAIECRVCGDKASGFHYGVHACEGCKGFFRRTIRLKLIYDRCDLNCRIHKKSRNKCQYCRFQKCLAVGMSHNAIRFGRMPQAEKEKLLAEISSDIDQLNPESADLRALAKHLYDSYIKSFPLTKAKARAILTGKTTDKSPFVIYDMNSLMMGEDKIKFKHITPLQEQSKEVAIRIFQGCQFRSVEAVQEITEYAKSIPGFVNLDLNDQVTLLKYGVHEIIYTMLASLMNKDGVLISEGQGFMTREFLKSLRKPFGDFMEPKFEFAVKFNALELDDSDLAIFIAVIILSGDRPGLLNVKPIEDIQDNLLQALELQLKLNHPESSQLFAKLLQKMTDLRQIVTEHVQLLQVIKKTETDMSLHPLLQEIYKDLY
Summary of the method: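 GeneBLAzer PPARg UAS-bla HEK293H cells carrying a stably integrated beta-lactamase reporter were pre-incubated 5 h at 37C, then exposed to compounds in DMSO for 17 h at 37C; LiveBLAzer B/G FRET substrate was added for 1 h at room temperature and fluorescence read.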

[8] = qHTS assay to identify small molecule phospholipidosis (PLD) inducers (AID 1259344; active = well fitted curve in the direction sought with a large enough effect; an effect the other way counts as inactive or inconclusive)
Summary of the method: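 Phospholipidosis is scored by imaging LipidTOX-stained pits in HepG2 cells exposed to compound for 24 h at 37 C; pit counts and integrated intensities per well and per cell serve as outputs.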

[9] = target: Nuclear receptor subfamily 1 group I member 2 (Rattus norvegicus) (UniProt Q9R1A7); assay: Rat pregnane X receptor (rPXR) activation by small molecules, qHTS assay (AID 1346983); details: rPXR luciferase reporter cells, One-Glo luminescence, 24 h; max activation: stronger effect = higher value; note: nearly all actives have a fitted effect of over 20% in size
Sequence of Nuclear receptor subfamily 1 group I member 2 (Rattus norvegicus) (Q9R1A7 whole entry, looked up): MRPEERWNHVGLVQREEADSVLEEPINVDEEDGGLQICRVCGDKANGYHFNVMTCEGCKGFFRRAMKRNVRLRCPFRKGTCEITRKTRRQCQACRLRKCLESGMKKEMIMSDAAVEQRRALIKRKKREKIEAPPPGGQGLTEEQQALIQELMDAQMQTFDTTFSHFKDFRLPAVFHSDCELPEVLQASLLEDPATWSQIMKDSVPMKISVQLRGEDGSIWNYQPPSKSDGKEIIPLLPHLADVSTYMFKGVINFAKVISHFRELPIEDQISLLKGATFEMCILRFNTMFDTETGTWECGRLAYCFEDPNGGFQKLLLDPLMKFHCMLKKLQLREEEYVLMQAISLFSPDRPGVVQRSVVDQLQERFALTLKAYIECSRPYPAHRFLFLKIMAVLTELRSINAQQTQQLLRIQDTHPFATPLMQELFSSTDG
Summary of the method: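 Luminescent readout (One-Glo luciferase, 30 min room temperature) followed 24 hr compound treatment at 37 C of rPXR cells plated 2,000 per well and preincubated 5hr; qHTS format with compounds delivered in DMSO.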

[10] = target: Nuclear receptor subfamily 1 group I member 2 (Homo sapiens) (UniProt O75469); assay: CYP3A4 induction through human pregnane X receptor (PXR) by small molecules, qHTS assay (AID 1346984); note: nearly all actives have a fitted effect of over 40% in size; note: potency is the fitted concentration of half-maximal effect
Summary of the method: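 DPX-2 cells (HepG2 co-transfected with PXR and CYP3A4 promoter-luciferase) treated with compounds 24 h at 37C; luciferin-IPA CYP3A4 substrate 3uM final added for 3 h, then One-Glo; luminescence read. qHTS format.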

[11] = target: Nuclear receptor subfamily 1 group I member 2 (Homo sapiens) (UniProt O75469); assay: Human pregnane X receptor (PXR) activation by small molecules, qHTS assay (AID 1346985); note: nearly all actives have a fitted effect of over 40% in size; note: potency is the fitted concentration of half-maximal effect
Summary of the method: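 DPX-2 cells (HepG2 co-transfected with a PXR response element and a CYP3A4-promoter luciferase construct) were seeded at 2,000 per well, rested 5 hr at 37C, then exposed to DMSO-dissolved compounds for 24 hr. Activation was read as luciferase luminescence.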

[12] = qHTS assay to identify small molecule antagonists of the thyroid receptor (TR) signaling pathway (AID 743065); note: nearly all actives have a fitted effect of over 55% in size; note: potency is the fitted concentration of half-maximal effect
Summary of the method: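 Antagonism measured as loss of luciferase signal in GH3 cells stably carrying a TRE-luciferase reporter, co-treated with compound and T3 (1 nM final) for 23.5 h at 37 C. Viability was read in the same well by CellTiter-Fluor.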

[13] = tested on: thyroid hormone receptor (rat, GH3 cells); assay: qHTS assay to identify small molecule agonists of the thyroid receptor (TR) signaling pathway (AID 743066; calls by dose curve)
[14] = target: Aryl hydrocarbon receptor (Homo sapiens) (UniProt P35869); assay: qHTS assay to identify small molecule that activate the aryl hydrocarbon receptor (AhR) signaling pathway (AID 743085); note: nearly all actives have a fitted effect of over 15% in size; note: potency is the fitted concentration of half-maximal effect;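 for activation: HG2L7.5c1 human HepG2 liver cells with stably integrated DRE-driven firefly reporter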
Sequence of Aryl hydrocarbon receptor (Homo sapiens) (P35869 whole entry, looked up): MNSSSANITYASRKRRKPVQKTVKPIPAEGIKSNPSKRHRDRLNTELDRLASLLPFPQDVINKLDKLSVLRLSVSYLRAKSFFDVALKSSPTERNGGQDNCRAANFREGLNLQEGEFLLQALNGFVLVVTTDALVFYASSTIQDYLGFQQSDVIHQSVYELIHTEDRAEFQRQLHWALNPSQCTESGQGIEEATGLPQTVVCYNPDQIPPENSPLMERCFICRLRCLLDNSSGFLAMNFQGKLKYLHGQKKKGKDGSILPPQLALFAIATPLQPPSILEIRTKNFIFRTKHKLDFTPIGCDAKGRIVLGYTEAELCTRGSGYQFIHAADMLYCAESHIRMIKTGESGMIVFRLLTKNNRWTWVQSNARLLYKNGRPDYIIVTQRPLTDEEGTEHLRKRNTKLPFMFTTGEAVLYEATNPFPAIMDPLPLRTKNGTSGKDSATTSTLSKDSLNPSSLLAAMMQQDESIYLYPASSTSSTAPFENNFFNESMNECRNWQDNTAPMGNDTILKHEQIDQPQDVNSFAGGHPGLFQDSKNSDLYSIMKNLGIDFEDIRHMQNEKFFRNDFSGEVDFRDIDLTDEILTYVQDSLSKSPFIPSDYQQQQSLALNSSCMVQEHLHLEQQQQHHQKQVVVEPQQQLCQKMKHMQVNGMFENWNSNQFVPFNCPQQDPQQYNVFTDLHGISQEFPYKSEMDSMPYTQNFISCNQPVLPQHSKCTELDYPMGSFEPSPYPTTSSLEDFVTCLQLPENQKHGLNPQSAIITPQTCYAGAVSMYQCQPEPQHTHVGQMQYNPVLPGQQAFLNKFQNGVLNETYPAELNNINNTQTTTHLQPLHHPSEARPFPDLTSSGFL
Summary of the method: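 Measured in HG2L7.5c1 cells: CellTiter-Fluor signal (30 min incubation, 37C) for viability, then luciferase luminescence (30 min, room temperature). Compound contact time was 24 h at 37C, following a 5 h pre-incubation.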

[15] = qHTS assay to identify small molecule that activate the aryl hydrocarbon receptor (AhR) signaling pathway - cell viability counter screen (AID 743086);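 note: HepG2 liver cells carrying the AhR DRE luciferase reporter; nearly all actives have a fitted effect of over 45% in size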
Summary of the method: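 Cytotoxicity counter screen: CellTiter-Fluor signal (30 min, 37 C) in 4000 HepG2 cells/well carrying the DRE-luciferase reporter, following 24 h compound exposure at 37 C.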

[16] = qHTS assay to identify small molecule antagonists of the thyroid receptor (TR) signaling pathway - cell viability counter screen (AID 743064); note: nearly all actives have a fitted effect of over 50% in size; note: potency is the fitted concentration of half-maximal effect
Summary of the method: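 Counter screen for cytotoxicity: compound plus T3 (1 nM final) on GH3.TRE-Luc cells, 23.5 h at 37 °C, then fluorescence viability readout with CellTiter-Fluor.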

[17] = qHTS assay to identify small molecule antagonists of the estrogen receptor alpha (ER-alpha) signaling pathway using the BG1 cell line (AID 743080; calls by dose curve;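 note: BG1 cells stimulated with 17beta-estradiol alongside compound; nearly all actives have a fitted effect of over 25% in size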)
Summary of the method: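 Luciferase inhibition measured with ONE-Glo after 30 min at RT in BG1Luc4E2 cells given test compounds and 17beta-estradiol for 21.5 h at 37 C; CellTiter-Fluor viability read in the same wells beforehand.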
% is set by controls: 0 for no effect and ±100 for the full control effect.

Cc1cc(C(=O)NNCc2ccccc2)no1
inactive: Potency [1] | Potency [2] | Potency [3] | Potency [5] | Potency (Aromatase (Homo sapiens)) | Potency [6] | Potency [7] | Potency [8] | max activation [9] -1.39% | Potency [10] | Potency [11]
active: Potency [4] 5.07 µM

CCCCC(C)(O)C/C=C/[C@H]1[C@H](O)CC(=O)[C@@H]1CCCCCCC(=O)OC (some centres undefined)
inactive: Potency [12] | Potency [13] | Potency [2] | Potency [5] | Potency (Aromatase (Homo sapiens)) | Potency [6] | Potency [14] | Potency [15] | Potency [7] | Potency [8] | max activation [9] -4.82% | Potency [10] | Potency [11]

CCCCCCCCCCCC(=O)OC[C@@H](O)C1OC[C@H](O)[C@H]1O (some centres undefined)
inactive: Potency [12] | Potency [13] | Potency [2] | Potency [5] | Potency (Aromatase (Homo sapiens)) | Potency [6] | Potency [14] | Potency [15] | Potency [7] | Potency [8] | max activation [9] -2.81% | Potency [10] | Potency [11]

CN(C)C=Nc1c(I)cc(I)c(CCC(=O)O)c1I
active: Potency [11] 14.1 µM
inactive: Potency [16] | Potency [12] | Potency [13] | Potency [1] | Potency [2] | Potency [3] | Potency [4] | Potency [17] | Potency [5] | Potency (Aromatase (Homo sapiens)) | Potency [6] | Potency [14] | Potency [15] | Potency [8] | max activation [9] -2.71%

CC1(C)[C@@H]2CC[C@@]1(C)[C@H](OC(=O)CSC#N)C2
inactive: Potency [16] | Potency [12] | Potency [13] | Potency [1] | Potency [2] | Potency [3] | Potency [4] | Potency [17] | Potency [5] | Potency (Aromatase (Homo sapiens)) | Potency [6] | Potency [14] | Potency [15] | Potency [7] | Potency [8] | max activation [9] 7.49% | Potency [10]

CC(=O)Nc1ccc(NC(=S)NC(=O)c2ccc(C(C)(C)C)cc2)cc1
inactive: Potency [13] | Potency [2] | Potency [5] | Potency (Aromatase (Homo sapiens)) | Potency [6] | Potency [15] | Potency [7] | Potency [8] | max activation [9] -2.69% | Potency [10]
active: Potency [16] 8.41 µM | Potency [12] 2.66 µM | Potency [14] 1.5 µM

CCN(CC)Cc1cc(Nc2ccnc3cc(Cl)ccc23)ccc1O
inactive: Potency [2] | Potency (Aromatase (Homo sapiens)) | Potency [14] | Potency [15] | Potency [8] | max activation [9] -2.52% | Potency [10] | Potency [11]

CC(=C\c1ccccc1)/C=C1/SC(=S)N(CC(=O)O)C1=O
inactive: Potency [13] | Potency [1] | Potency [2] | Potency [3] | Potency [4] | Potency [17] | Potency (Aromatase (Homo sapiens)) | Potency [6] | Potency [14] | Potency [8] | max activation [9] 4.01% | Potency [10]
active: Potency [5] 29.8 µM

CC(CN1c2ccccc2Sc2cccnc21)N(C)C (centres undefined)
active: Potency [10] 3.98 µM
inactive: Potency [13] | Potency [1] | Potency [2] | Potency [4] | Potency [17] | Potency [5] | Potency (Aromatase (Homo sapiens)) | Potency [6] | Potency [14] | Potency [15] | Potency [7] | Potency [8] | max activation [9] -2.44%
